# Results filed as inconclusive are left out. Entries that show only a call come without a potency. Values without a mark were called inactive. Activity calls are given as the source filed them. Unless noted, calls come from the whole dose curve; as a rule, active = well fitted curve in the direction sought with a large enough effect in the repeat runs; inconclusive = weak or mixed curves; inactive = no such curve, though single readings can be large; an effect the other way counts as inactive or inconclusive.
# How the values were obtained:
# [1] = qHTS assay to identify small molecule antagonists of the vitamin D receptor (VDR) signaling pathway - cell viability counter screen (AID 743225); note: nearly all actives have a fitted effect of over 50% in size; note: potency is the fitted concentration of half-maximal effect
# How it was run: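 Viability counter screen run in the same wells as the beta-lactamase reporter assay: HEK 293T VDR-UAS-bla cells, 16 h compound exposure at 37C with 3 nM (final) 1-alpha,25-dihydroxyvitamin D3. CellTiter-Glo luminescence, 30 min, room temperature.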
# [2] = qHTS assay to identify small molecule agonists of the NFkB signaling pathway - cell viability counter screen (AID 1159515; calls by dose curve; note: series mostly up to about 61 µM; nearly all actives have a fitted effect of over 55% in size)
# How it was run: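 Cells are seeded (2,000 NFkB-bla ME-180 per well), rested overnight, and dosed with DMSO-dissolved compounds for 5 hr at 37 C. Viability is then read by CellTiter-Glo luminescence after 30 min at room temperature.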
# [3] = qHTS assay to identify small molecule agonists of the endoplasmic reticulum stress response signaling pathway (AID 1159516; active = well fitted activation curve with a large enough effect in the signal ratio in the repeat runs, not every such curve was filed as active; the % refers to the signal ratio)
# How it was run: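 Cells are seeded at 1,500 per well and incubated overnight. Compounds in DMSO are added for 5 hr at 37 C, then beta-lactamase FRET substrate for 2 hr at room temperature, and fluorescence at 460 and 530 nm is measured.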
# [4] = qHTS assay to identify small molecule antagonists of the retinoid-related orphan receptor gamma (ROR-gamma) signaling pathway - cell viability counter screen (AID 1159520); note: nearly all actives have a fitted effect of over 50% in size
# How it was run: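 Tet-on ROR gamma CHO cells were given compounds for 2 hr, then doxycycline hyclate at 1 uM final, and incubated 16 hr at 37 C. Viability was measured as ATP content by CellTiter-Glo luminescence.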
# [5] = target: Nuclear receptor ROR-gamma (Homo sapiens) (UniProt P51449); experiment: qHTS assay to identify small molecule antagonists of the retinoid-related orphan receptor gamma (ROR-gamma) signaling pathway (AID 1159521; note: nearly all actives have a fitted effect of over 50% in size; note: potency is the fitted concentration of half-maximal effect;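 for activity change, negative = inhibition: CHO cells with doxycycline inducible ROR-gamma driving an RORE luciferase reporter; top concentration of the series differs between compounds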)
# How it was run: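 Luminescence readout (ONE-Glo, 30 min RT) after 16 h doxycycline induction; loss of signal scored as antagonism. CHO cells with TET-inducible RORγ and RORE-LUC reporter; compounds added 2 h before 1 uM final doxycycline.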
# [6] = qHTS assay to identify small molecule agonists of the AP-1 signaling pathway - cell viability counter screen (AID 1159525; calls by dose curve; note: nearly all actives have a fitted effect of over 55% in size)
# How it was run: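 Same-well cytotoxicity counter screen of the Tox21 10K library in ME-180 cells. The readout is ATP-dependent luminescence after 5 h compound treatment. Data are normalised to DMSO and tetra n-octyl ammonium bromide controls.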
# [7] = qHTS assay to identify small molecule agonists of the AP-1 signaling pathway (AID 1159526; calls by dose curve)
# [8] = target: Retinoic acid receptor RXR-alpha (Homo sapiens) (UniProt P19793); experiment: qHTS assay to identify small molecule agonists of the RXR signaling pathway (AID 1159527; calls by dose curve; note: nearly all actives have a fitted effect of over 35% in size)
# Chain of Retinoic acid receptor RXR-alpha (Homo sapiens) (P19793 whole entry, looked up): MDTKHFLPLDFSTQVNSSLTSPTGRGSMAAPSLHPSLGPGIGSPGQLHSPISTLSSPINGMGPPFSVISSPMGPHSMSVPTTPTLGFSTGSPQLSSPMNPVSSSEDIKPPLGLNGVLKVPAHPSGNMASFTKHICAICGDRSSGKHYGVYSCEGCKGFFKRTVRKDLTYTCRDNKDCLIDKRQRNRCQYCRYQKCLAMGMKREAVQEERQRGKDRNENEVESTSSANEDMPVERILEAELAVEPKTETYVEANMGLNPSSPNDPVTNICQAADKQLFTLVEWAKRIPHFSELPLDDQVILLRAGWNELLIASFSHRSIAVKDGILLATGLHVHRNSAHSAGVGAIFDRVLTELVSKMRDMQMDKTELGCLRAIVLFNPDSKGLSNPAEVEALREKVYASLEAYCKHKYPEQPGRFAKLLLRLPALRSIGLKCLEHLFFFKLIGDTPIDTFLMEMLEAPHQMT
# How it was run: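 Agonist mode; 9-cis retinoic acid positive control. HEK 293T UAS-bla reporter cells, 2% charcoal-stripped FBS, 16 hr compound exposure at 37 C/5% CO2. LiveBLAzer B/G FRET substrate 2 hr RT; ex 405, em 460/530 nm.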
# [9] = qHTS assay to identify small molecule agonists of the RXR signaling pathway - cell viability counter screen (AID 1159529); note: nearly all actives have a fitted effect of over 50% in size; note: potency is the fitted concentration of half-maximal effect; for activity change, negative = cytotoxicity: series mostly up to about 77 µM
# How it was run: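 Luminescence from CellTiter-Glo (30 min, RT) measured viability in the same wells as the beta-lactamase reporter readout. Cells: GeneBLAzer RXR-alpha HEK 293T, 2% charcoal-stripped FBS. Compound exposure 16 hr, 37 C.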
# [10] = qHTS assay to identify small molecule antagonists of the retinoid acid receptor (RAR) signaling pathway - cell viability counter screen (AID 1159551); note: nearly all actives have a fitted effect of over 35% in size
# How it was run: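 Cells (C3RL4) are plated, incubated overnight, dosed with compound in DMSO, then given retinol at 1 uM final. After 6 h at 37 C, CellTiter-Glo is added and luminescence read following 30 min at room temperature.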
# [11] = qHTS assay to identify small molecule antagonists of the retinoic acid receptor (RAR) signaling pathway (AID 1159552; note: nearly all actives have a fitted effect of over 50% in size; note: potency is the fitted concentration of half-maximal effect)
# How it was run: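 Luminescence from a RARE luciferase reporter in C3RL4 cells served as read-out. Cells received compounds together with 1 uM final retinol and incubated 6 hr at 37 C before detection reagent was added for 30 min at room temperature.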
# [12] = qHTS assay to identify small molecule agonists of the retinoic acid receptor (RAR) signaling pathway (AID 1159553); note: potency is the fitted concentration of half-maximal effect
# How it was run: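 Seed C3RL4 reporter cells at 1,000 per well and incubate overnight at 37 C. Add compounds in DMSO, incubate 6 hr. Add luciferase reagent, wait 30 min at room temperature, read luminescence.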
# [13] = qHTS assay to identify small molecule antagonists of the estrogen related receptor (ERR) signaling pathway from Tox21 library - cell viability counter screen (AID 1224834); note: nearly all actives have a fitted effect of over 30% in size; note: potency is the fitted concentration of half-maximal effect
# How it was run: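 ERR cells, 2,000/well; 6 h settle at 37 C/5% CO2; pin-tool compound transfer in DMSO; 17.5 h at 37 C; CellTiter-Fluor, 30 min; fluorescence intensity.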
# [14] = qHTS assay to identify small molecule agonists of the endoplasmic reticulum stress response signaling pathway - cell viability counter screen (AID 1159517; calls by dose curve)
# How it was run: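 Steps: seed 1,500 ESRE-bla HeLa cells per well; incubate overnight at 37 C, 5% CO2; add compounds in DMSO for 5 hr; run FRET substrate 2 hr RT; add CellTiter-Glo, wait 30 min, read luminescence.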
structure (smiles),measurement,setting,value
CN,Potency,[1],inactive
same,Potency,[2],inactive
same,Potency,[3],inactive
same,Potency,[4],inactive
same,Potency,[5],inactive
same,Potency,[6],inactive
same,Potency,[7],inactive
same,Potency,[8],inactive
same,Potency,[9],inactive
same,Potency,[10],inactive
same,Potency,[11],inactive
same,Potency,[12],inactive
same,Potency,[13],inactive
Oc1ccc([C@H]2CNCc3c2ccc(O)c3O)cc1O,Potency,[1],inactive
same,Potency,[2],inactive
same,Potency,[3],inactive
same,Potency,[14],inactive
same,Potency,[6],inactive
same,Potency,[7],inactive
same,Potency,[8],inactive
same,Potency,[10],inactive
same,Potency,[11],inactive
same,Potency,[12],23.7 µM (active)
same,Potency,[13],inactive
Clc1c(Cl)c(Cl)c(Cl)c(Cl)c1Cl,"viability change, negative = cytotoxic",[1],-2.04% [at 6.95 µM]
same,"activity, negative = cytotoxic",[2],7.25% [at 6.95 µM]
same,activation,[3],-1.07% [at 6.95 µM]
same,"activity, negative = cytotoxicity",[4],5.16% [at 8.39 µM]
same,"activity change, negative = inhibition",[5],5.22% [at 8.39 µM]
same,"viability change, negative = cytotoxic",[6],5.85% [at 6.97 µM]
same,activation,[7],-2.52% [at 6.97 µM]
same,activation,[8],5.73% [at 6.98 µM]
same,"activity change, negative = cytotoxicity",[9],0.339% [at 6.97 µM]
same,"activity change, negative = cytotoxicity",[10],0.805% [at 8.39 µM]
same,"activity, negative = inhibition",[11],2.67% [at 8.39 µM]
same,activation,[12],-1.82% [at 8.36 µM]
same,"viability change, negative = cytotoxic",[13],3.08% [at 8.39 µM]
C=CC(=C)C,Potency,[1],inactive
same,Potency,[2],inactive
same,Potency,[3],inactive
same,Potency,[4],inactive
same,Potency,[5],inactive
same,Potency,[6],inactive
same,Potency,[7],inactive
same,Potency,[8],inactive
same,Potency,[9],inactive
same,Potency,[10],inactive
same,Potency,[11],inactive
same,Potency,[12],inactive
same,Potency,[13],inactive
CCC(OC(C)=O)C(CC(C)NC)(c1ccccc1)c1ccccc1 (stereo not given),Potency,[1],44 µM (active)
same,Potency,[2],inactive
same,Potency,[3],inactive
same,Potency,[14],inactive
same,Potency,[6],inactive
same,Potency,[10],inactive
same,Potency,[11],30.9 µM (active)
same,Potency,[13],69.2 µM (active)
COc1ccc2c3c1O[C@H]1[C@H](O)CC[C@H]4[C@@H](C2)N(C)CC[C@@]341,Potency,[1],inactive
same,Potency,[2],inactive
same,Potency,[3],inactive
same,Potency,[4],inactive
same,Potency,[5],inactive
same,Potency,[6],inactive
same,Potency,[7],inactive
same,Potency,[8],inactive
same,Potency,[9],inactive
same,Potency,[10],inactive
same,Potency,[11],inactive
same,Potency,[13],inactive
S=C=Nc1ccccc1,Potency,[1],inactive
same,Potency,[2],inactive
same,Potency,[3],inactive
same,Potency,[4],inactive
same,Potency,[5],inactive
same,Potency,[6],inactive
same,Potency,[7],inactive
same,Potency,[8],inactive
same,Potency,[11],inactive
same,Potency,[12],70.8 µM (active)
same,Potency,[13],inactive
O=S1(=O)OCC2C(CO1)C1(Cl)C(Cl)=C(Cl)C2(Cl)C1(Cl)Cl (stereo not given),Potency,[2],inactive
same,Potency,[3],inactive
same,Potency,[14],inactive
same,Potency,[5],19.3 µM (active)
same,Potency,[9],43.6 µM (active)
CN1C2CCC(C)(C)C1CC(OC(=O)C(O)(c1cccs1)c1cccs1)C2 (stereo not given),Potency,[1],inactive
same,Potency,[2],inactive
same,Potency,[3],inactive
same,Potency,[4],inactive
same,Potency,[5],inactive
same,Potency,[6],inactive
same,Potency,[7],inactive
same,Potency,[8],inactive
same,Potency,[9],inactive
same,Potency,[10],inactive
same,Potency,[11],inactive
same,Potency,[12],inactive
N#CCCl,Potency,[1],inactive
same,Potency,[2],inactive
same,Potency,[3],inactive
same,Potency,[4],inactive
same,Potency,[5],inactive
same,Potency,[6],inactive
same,Potency,[7],inactive
same,Potency,[10],inactive
same,Potency,[12],inactive
Nc1ccccc1-c1ccccc1,Potency,[1],inactive
same,Potency,[2],inactive
same,Potency,[3],inactive
same,Potency,[4],inactive
same,Potency,[5],inactive
same,Potency,[6],inactive
same,Potency,[7],inactive
same,Potency,[9],21.7 µM (active)
same,Potency,[10],inactive
same,Potency,[11],inactive
same,Potency,[12],inactive
O=C(NC(=O)c1c(F)cccc1F)Nc1ccc(Oc2ccc(C(F)(F)F)cc2Cl)cc1F,Potency,[1],inactive
same,Potency,[2],inactive
same,Potency,[3],inactive
same,Potency,[14],inactive
same,Potency,[5],24.3 µM (active)
same,Potency,[6],inactive
same,Potency,[10],inactive
[O]=[Cr][O][Cr]=[O],Potency,[1],inactive
same,Potency,[2],inactive
same,Potency,[3],inactive
same,Potency,[4],inactive
same,Potency,[5],inactive
same,Potency,[6],inactive
same,Potency,[7],inactive
same,Potency,[8],inactive
same,Potency,[9],inactive
same,Potency,[11],inactive
same,Potency,[12],inactive
same,Potency,[13],inactive
COc1ccc2c(c1OC)C(=O)O[C@@H]2[C@H]1c2cc3c(cc2CCN1C)OCO3,Potency,[2],inactive
same,Potency,[3],inactive
same,Potency,[4],inactive
same,Potency,[5],inactive
same,Potency,[6],inactive
same,Potency,[7],inactive
same,Potency,[8],inactive
same,Potency,[9],inactive
same,Potency,[13],9.59 µM (active)
CCOP(=S)(OCC)SC(CCl)N1C(=O)c2ccccc2C1=O (stereo not given),Potency,[1],inactive
same,Potency,[2],inactive
same,Potency,[3],inactive
same,Potency,[4],inactive
same,Potency,[5],inactive
same,Potency,[6],inactive
same,Potency,[7],inactive
same,Potency,[10],inactive
same,Potency,[12],inactive
same,Potency,[13],inactive
CCOC(=O)CCN(SN(C)C(=O)Oc1cccc2c1OC(C)(C)C2)C(C)C,Potency,[2],inactive
same,Potency,[3],inactive
same,Potency,[14],inactive
same,Potency,[5],30.6 µM (active)
same,Potency,[6],inactive
same,Potency,[9],inactive
same,Potency,[10],inactive
same,Potency,[11],61.1 µM (active)
same,Potency,[12],inactive
same,Potency,[13],inactive
C#CCC1=C(C)C(OC(=O)C2C(C=C(C)C)C2(C)C)CC1=O (stereo not given),Potency,[2],inactive
same,Potency,[3],inactive
same,Potency,[14],inactive
same,Potency,[6],inactive
same,Potency,[12],inactive
O=Cc1ccccc1,Potency,[2],inactive
same,Potency,[3],inactive
same,Potency,[4],inactive
same,Potency,[5],inactive
same,Potency,[6],inactive
same,Potency,[7],inactive
same,Potency,[8],inactive
same,Potency,[9],inactive
same,Potency,[11],inactive
same,Potency,[12],inactive
same,Potency,[13],inactive
CCCCCON=O,Potency,[1],inactive
same,Potency,[2],inactive
same,Potency,[3],inactive
same,Potency,[4],inactive
same,Potency,[5],inactive
same,Potency,[6],inactive
same,Potency,[7],inactive
same,Potency,[8],inactive
same,Potency,[10],inactive
same,Potency,[12],inactive
same,Potency,[13],inactive
Nc1nc(N)nc(Cl)n1,Potency,[2],inactive
same,Potency,[3],inactive
same,Potency,[4],inactive
same,Potency,[5],inactive
same,Potency,[6],inactive
same,Potency,[7],inactive
same,Potency,[8],inactive
same,Potency,[9],inactive
same,Potency,[10],inactive
same,Potency,[11],inactive
same,Potency,[12],inactive
same,Potency,[13],inactive
